# Experimental data from PubChem BioAssay (EPA / NIEHS).
# “And” between values parts separate entries of the source, which are not always exact repeats. Identical values can stand only once. Results filed as inconclusive are left out. Some compounds were tested as several samples or in several runs, with calls that do not always agree. The source made the active and inactive calls. The calls were made as follows: active = hit-call score of the fitted dose curve at least 0.9, where 1 is the maximum; inconclusive = response in the unintended direction; inactive = score below 0.9.
# Assays:
# [1] = target: Androgen Receptor/SRC-1 Co-activator, AR (gene 367) (UniProt P10275); assay: OT_AR_ARSRC1_0960: Odyssey Thera (OT) 16-hour HEK293T Protein-Complementation Assay for Androgen Receptor/SRC-1 Co-activator (AID 2283353);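 also: actives raise the signal above DMSO so potency reflects increased AR and SRC-1 complex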
# Androgen Receptor/SRC-1 Co-activator, AR (gene 367), sequence (P10275 whole entry, looked up, the tested form may be a part): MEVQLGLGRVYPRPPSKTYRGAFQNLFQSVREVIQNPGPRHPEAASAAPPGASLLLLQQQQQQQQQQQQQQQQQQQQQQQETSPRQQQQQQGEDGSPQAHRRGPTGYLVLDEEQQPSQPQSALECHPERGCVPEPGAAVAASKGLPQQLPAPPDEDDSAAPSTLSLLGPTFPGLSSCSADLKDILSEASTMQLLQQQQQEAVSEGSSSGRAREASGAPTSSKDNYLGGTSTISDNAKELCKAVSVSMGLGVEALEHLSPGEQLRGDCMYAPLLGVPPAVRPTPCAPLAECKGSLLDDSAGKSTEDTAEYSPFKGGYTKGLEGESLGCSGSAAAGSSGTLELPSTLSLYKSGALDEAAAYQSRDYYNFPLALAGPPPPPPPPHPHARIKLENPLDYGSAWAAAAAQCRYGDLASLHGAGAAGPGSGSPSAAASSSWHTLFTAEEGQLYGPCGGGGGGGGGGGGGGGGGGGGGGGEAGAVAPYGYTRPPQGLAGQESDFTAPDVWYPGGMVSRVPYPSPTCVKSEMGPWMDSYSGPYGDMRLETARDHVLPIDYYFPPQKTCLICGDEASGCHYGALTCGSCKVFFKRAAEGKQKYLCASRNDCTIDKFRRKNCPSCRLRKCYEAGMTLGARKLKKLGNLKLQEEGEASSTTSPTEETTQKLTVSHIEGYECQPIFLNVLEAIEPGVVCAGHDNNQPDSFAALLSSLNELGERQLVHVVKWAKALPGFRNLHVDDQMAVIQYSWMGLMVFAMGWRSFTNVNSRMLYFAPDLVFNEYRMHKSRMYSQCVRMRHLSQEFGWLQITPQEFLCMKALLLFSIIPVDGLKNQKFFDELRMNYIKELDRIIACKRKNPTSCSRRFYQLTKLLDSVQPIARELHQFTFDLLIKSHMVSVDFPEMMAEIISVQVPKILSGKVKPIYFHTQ
# How it was run: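 HEK293T cells stably expressing AR and SRC-1 fused to Venus YFP fragments, imaged 16 h after dosing. Nuclear/cytoplasmic fluorescence ratio at 488 nm from at least 400 cells per image; gain of signal relative to DMSO.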
# [2] = target: rat Mineralocorticoid Receptor (MR), Nr3c2 (gene 25672) (UniProt P22199); assay: NVS_NR_rMR: NovaScreen (NVS) Nuclear Receptor Binding Assay for rat Mineralocorticoid Receptor (MR) (AID 2283355)
# rat Mineralocorticoid Receptor (MR), Nr3c2 (gene 25672), sequence (P22199 whole entry, looked up): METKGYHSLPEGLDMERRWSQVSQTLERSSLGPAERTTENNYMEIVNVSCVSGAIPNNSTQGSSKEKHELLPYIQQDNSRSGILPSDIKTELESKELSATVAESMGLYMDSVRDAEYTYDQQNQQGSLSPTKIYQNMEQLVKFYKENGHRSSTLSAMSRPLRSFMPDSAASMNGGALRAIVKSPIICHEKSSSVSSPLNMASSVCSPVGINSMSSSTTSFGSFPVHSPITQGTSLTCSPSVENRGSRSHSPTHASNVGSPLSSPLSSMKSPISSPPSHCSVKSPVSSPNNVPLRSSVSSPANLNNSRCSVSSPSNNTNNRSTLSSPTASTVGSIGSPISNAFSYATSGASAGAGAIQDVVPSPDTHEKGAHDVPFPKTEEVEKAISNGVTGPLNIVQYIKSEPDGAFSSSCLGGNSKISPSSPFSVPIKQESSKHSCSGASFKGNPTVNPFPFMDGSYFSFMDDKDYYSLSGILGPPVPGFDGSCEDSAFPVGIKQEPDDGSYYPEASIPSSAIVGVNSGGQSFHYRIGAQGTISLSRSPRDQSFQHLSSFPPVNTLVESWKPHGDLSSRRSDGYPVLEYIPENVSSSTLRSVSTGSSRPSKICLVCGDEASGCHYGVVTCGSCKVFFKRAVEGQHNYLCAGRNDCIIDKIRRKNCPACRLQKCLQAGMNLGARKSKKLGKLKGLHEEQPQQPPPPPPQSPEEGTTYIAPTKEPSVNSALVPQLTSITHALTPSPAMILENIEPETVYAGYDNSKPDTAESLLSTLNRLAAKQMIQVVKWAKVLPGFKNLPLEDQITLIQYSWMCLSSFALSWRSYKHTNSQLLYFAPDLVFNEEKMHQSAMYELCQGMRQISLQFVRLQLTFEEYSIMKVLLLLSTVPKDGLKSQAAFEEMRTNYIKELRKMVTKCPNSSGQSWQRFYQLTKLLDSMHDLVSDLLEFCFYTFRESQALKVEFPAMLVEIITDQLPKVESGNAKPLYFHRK
# How it was run: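 Cell-free radioligand binding to mineralocorticoid receptor from adrenalectomized rat brain supernatant, scintillation counting after 24 h. Primary screen in duplicate at 25 uM; actives retested in concentration series. Loss of specific binding versus DMSO.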
# [3] = target: Estrogen receptor beta (Homo sapiens) (UniProt Q92731); assay: OT_ER_ERbERb_0480: Odyssey Thera (OT) 8-hour HEK293T Protein-Complementation Assay for Estrogen Receptor-beta/-beta Homodimer (AID 2283357);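 also: active means signal gain over DMSO baseline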
# How it was run: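 Fluorescence intensity, nuclear for agonists and nuclear plus cytoplasmic for antagonists, was quantified by laser scanning cytometry versus vehicle after 8 h treatment. The cells were HEK293T stably carrying ER beta LBD fragment-complementation partners.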
# PGR (gene 5241) = PGR (gene 5241) (UniProt P06401); assay: NVS_NR_hPR: NovaScreen (NVS) Nuclear Receptor Binding Assay for human Progestron Receptor (PR) (AID 2283360);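 also: active means loss of bound radioligand signal versus DMSO baseline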
# PGR (gene 5241), sequence (P06401 whole entry, looked up): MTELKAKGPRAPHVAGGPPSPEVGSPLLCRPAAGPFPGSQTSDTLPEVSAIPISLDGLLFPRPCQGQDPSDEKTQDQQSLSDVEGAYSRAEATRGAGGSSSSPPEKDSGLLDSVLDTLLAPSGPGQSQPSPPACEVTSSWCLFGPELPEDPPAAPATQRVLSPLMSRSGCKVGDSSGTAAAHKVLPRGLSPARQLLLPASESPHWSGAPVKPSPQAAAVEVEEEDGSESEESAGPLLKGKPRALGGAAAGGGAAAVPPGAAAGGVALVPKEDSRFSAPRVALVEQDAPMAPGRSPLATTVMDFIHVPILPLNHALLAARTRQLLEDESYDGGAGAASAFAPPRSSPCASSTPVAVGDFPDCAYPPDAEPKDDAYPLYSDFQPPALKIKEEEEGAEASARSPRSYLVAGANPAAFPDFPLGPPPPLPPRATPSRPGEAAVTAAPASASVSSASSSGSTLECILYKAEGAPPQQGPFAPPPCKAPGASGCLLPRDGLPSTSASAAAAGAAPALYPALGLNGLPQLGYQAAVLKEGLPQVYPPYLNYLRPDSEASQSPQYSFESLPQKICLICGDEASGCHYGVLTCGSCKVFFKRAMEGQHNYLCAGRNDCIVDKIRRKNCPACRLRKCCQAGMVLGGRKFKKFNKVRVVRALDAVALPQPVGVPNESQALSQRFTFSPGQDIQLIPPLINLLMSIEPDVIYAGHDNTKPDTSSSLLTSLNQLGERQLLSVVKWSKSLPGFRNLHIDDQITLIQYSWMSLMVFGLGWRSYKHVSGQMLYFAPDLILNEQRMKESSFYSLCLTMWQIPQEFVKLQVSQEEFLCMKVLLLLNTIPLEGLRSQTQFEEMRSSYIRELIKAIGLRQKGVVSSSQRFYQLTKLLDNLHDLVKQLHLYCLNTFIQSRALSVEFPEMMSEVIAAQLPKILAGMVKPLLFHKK
# How it was run: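 Radioligand competition binding on receptor extracted from T47D cells, read by scintillation counting 18 h after dosing. Loss of signal versus DMSO; primary screen in duplicate at 25 uM, actives followed in concentration series.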
# [4] = target: Retinoic acid receptor alpha (Homo sapiens) (UniProt P10276); assay: NVS_NR_hRARa_Agonist: NovaScreen (NVS) Nuclear Receptor Binding Assay for human Retinoic Acid Alpha Receptor Agonism (RAR) (AID 2283361)
# How it was run: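 Cell-free TR-FRET binding readout with extracted receptor protein, read 2 hours after dosing; gain-of-signal fitted relative to DMSO. Screened in duplicate at 25 uM, actives then run in concentration-response.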
# [5] = target: human Adenosine Transporter (Adot), SLC29A1 (gene 2030) (UniProt Q99808); assay: NVS_TR_hAdoT: NovaScreen (NVS) Transporter Assay for human Adenosine Transporter (Adot) (AID 2283368)
# How it was run: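 U937-derived membranes, cell-free radioligand binding, filter scintillation 1 h after dosing. 25 uM duplicate screen; hits (e.g. 30% inhibition) run in concentration-response up to 50 uM; loss of signal versus DMSO.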
# [6] = target: human Serotonin Transporter (SERT), SLC6A4 (gene 6532) (UniProt P31645); assay: NVS_TR_hSERT: NovaScreen (NVS) Transporter Assay for human Serotonin Transporter (SERT) (AID 2283372)
# human Serotonin Transporter (SERT), SLC6A4 (gene 6532), sequence (P31645 whole entry, looked up): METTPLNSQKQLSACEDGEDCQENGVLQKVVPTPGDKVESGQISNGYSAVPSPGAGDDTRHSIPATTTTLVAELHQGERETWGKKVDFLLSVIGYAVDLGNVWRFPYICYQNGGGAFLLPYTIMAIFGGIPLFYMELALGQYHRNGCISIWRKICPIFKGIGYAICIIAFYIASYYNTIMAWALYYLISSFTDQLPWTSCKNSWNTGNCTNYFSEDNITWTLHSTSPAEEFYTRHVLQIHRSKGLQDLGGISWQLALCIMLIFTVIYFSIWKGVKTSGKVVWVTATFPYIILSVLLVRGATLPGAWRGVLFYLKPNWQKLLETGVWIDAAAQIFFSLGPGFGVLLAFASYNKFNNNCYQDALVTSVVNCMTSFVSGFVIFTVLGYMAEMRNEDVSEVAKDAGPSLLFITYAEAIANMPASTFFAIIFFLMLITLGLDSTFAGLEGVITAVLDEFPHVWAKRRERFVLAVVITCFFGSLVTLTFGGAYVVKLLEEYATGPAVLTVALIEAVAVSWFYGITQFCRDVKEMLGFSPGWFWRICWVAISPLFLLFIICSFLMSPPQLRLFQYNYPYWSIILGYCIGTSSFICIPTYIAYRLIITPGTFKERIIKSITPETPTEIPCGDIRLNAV
# How it was run: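 Radioligand binding to native SERT in human platelet membranes, read by filter-based scintillation counting 1 h after dosing. Primary screen in duplicate at 25 uM; actives followed up in concentration series; loss of signal versus DMSO baseline.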
# [7] = target: Estrogen receptor (Homo sapiens) (UniProt P03372); assay: OT_ER_ERaERa_0480: Odyssey Thera (OT) 8-hour HEK293T Protein-Complementation Assay for Estrogen Receptor-alpha/-alpha Homodimer (AID 2283351);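 also: rise in fluorescence from reassembled reporter fragments on ERα LBD homodimer in nucleus or whole cell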
# How it was run: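 The readout is complementation of fragments fused to the human ER alpha ligand-binding domain (aa 310-547), stably expressed in HEK293T cells. After 8 h of exposure, the increase in nuclear/cytoplasmic fluorescence was measured by laser scanning cytometry and fitted relative to DMSO.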
# [8] = target: T1, Estrogen receptor (Homo sapiens) + Estrogen receptor beta (Homo sapiens) (UniProt P03372+Q92731); assay: OT_ER_ERaERb_0480: Odyssey Thera (OT) 8-hour HEK293T Protein-Complementation Assay for Estrogen Receptor-alpha/-beta Heterodimer (AID 2283352)
# How it was run: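 HEK293T cells expressing ER-alpha/ER-beta LBD fusions to complementary reporter fragments were dosed with compound for 8 hours. Heterodimer formation was read as increased nuclear (agonist) or nuclear plus cytoplasmic (antagonist) mean fluorescence intensity versus DMSO vehicle.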
# [9] = target: Androgen Receptor/SRC-1 Co-activator, AR (gene 367) (UniProt P10275); assay: OT_AR_ARSRC1_0480: Odyssey Thera (OT) 8-hour HEK293T Protein-Complementation Assay for Androgen Receptor/SRC-1 Co-activator (AID 2283354);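 also: hits raise the complementation signal above DMSO so AC50 marks enhancers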
# How it was run: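 HEK293T cells stably expressing AR and SRC-1 fused to Venus YFP fragments, imaged 8 h after dosing. Complementation fluorescence scored as nuclear/cytoplasmic ratio at 488 nm in at least 400 cells per image; gain fitted versus DMSO.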
# [10] = target: T1, Estrogen receptor (Homo sapiens) + Estrogen receptor beta (Homo sapiens); assay: OT_ER_ERaERb_1440: Odyssey Thera (OT) 24-hour HEK293T Protein-Complementation Assay for Estrogen Receptor-alpha/-beta Homodimer (AID 2283356);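 also: heteromer of ER alpha and ER beta binding domains; hits raise reporter fluorescence and both agonists and antagonists give an increase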
# How it was run: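 HEK293T cells stably expressing a PCA pair of ERα LBD (aa 310-547) and ERβ LBD (aa 263-489) were dosed for 24 h. Fluorescence intensity increase versus DMSO vehicle was fitted as gain-of-signal.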
# [11] = target: Nuclear receptor subfamily 1 group I member 2 (Homo sapiens) (UniProt O75469); assay: NVS_NR_hPXR: NovaScreen (NVS) Nuclear Receptor Binding Assay for human Pregnane X Receptor (PXR) (AID 2283365);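 also: a drop in FRET signal versus DMSO baseline means the compound binds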
# How it was run: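 Cell-free binding assay with extracted human PXR protein, read by TR-FRET 2 h after dosing; loss of signal relative to DMSO baseline indicates binding. Primary screen at 25 uM in duplicate, actives retested in concentration series.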
# [12] = target: human Peroxisome Proliferator-activated Receptor alpha (PPARa), PPARA (gene 5465) (UniProt Q07869); assay: NVS_NR_hPPARa: NovaScreen (NVS) Nuclear Receptor Binding Assay for human Peroxisome Proliferator-activated Receptor alpha (PPARa) (AID 2283359);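 also: activity means loss of TR-FRET signal versus DMSO baseline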
# human Peroxisome Proliferator-activated Receptor alpha (PPARa), PPARA (gene 5465), sequence (Q07869 whole entry, looked up): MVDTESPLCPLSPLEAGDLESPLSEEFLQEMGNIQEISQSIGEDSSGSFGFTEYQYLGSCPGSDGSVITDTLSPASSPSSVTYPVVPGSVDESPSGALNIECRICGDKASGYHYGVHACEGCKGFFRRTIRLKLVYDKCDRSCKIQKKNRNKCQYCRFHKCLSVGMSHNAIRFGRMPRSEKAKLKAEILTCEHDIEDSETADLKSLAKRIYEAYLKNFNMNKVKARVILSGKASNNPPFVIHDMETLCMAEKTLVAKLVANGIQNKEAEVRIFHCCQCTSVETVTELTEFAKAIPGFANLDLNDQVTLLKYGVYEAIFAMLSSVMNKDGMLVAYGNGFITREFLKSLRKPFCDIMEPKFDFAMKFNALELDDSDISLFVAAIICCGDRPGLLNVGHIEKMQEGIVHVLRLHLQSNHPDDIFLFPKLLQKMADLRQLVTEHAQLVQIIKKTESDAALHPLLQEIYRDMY
# How it was run: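 Cell-free TR-FRET binding assay with extracted PPARα protein, read 1 h after dosing. Primary screen in duplicate at 25 uM, with actives retested in concentration series. Loss of signal versus DMSO.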
# [13] = target: guinea pig Sigma Receptor, Non-selective Binding, SIGMAR1 (gene 100135589) (UniProt Q60492); assay: NVS_OR_gSIGMA_NonSelective: NovaScreen (NVS) Nuclear Receptor Binding Assay for guinea pig Sigma Receptor, Non-selective Binding (AID 2283367)
# guinea pig Sigma Receptor, Non-selective Binding, SIGMAR1 (gene 100135589), sequence (Q60492 whole entry, looked up): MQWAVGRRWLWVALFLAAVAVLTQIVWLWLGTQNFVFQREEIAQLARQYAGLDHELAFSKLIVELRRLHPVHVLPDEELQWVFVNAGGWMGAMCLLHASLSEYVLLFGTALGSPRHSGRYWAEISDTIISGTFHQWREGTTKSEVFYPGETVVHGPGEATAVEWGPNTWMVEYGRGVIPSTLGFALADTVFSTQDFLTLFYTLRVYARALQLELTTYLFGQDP
# How it was run: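 Radioligand displacement on guinea pig brain membranes, read by filter-based scintillation counting 1 h after dosing. Loss of signal versus DMSO; initial duplicate single-point screen at 25 uM, actives followed in concentration series.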
# [14] = test system: guinea pig Dopamine Transporter (DAT), gene 100714898; assay: NVS_TR_gDAT: NovaScreen (NVS) Transporter Assay for guinea pig Dopamine Transporter (DAT) (AID 2283369);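 also: active compounds lower bound radioligand signal relative to DMSO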
# How it was run: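 Guinea pig striatal membranes; radioligand displacement measured by filter-based scintillation counting 2 h after dosing. Initial duplicate screen at 25 uM, then concentration-response up to 50 uM for hits; loss of signal versus DMSO baseline.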
# [15] = test system: rat Norepinephrine Transporter (NET), gene 83511; assay: NVS_TR_rNET: NovaScreen (NVS) Transporter Assay for rat Norepinephrine Transporter (NET) (AID 2283373)
# How it was run: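 Rat forebrain membranes; radioligand binding measured by filter-based scintillation counting 1 hour after dosing. Loss of specific binding versus DMSO baseline scored; primary screen in duplicate at 25 uM, actives followed up in concentration series.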
# [16] = target: Glucocorticoid receptor (Homo sapiens) (UniProt P04150); assay: NVS_NR_hGR: NovaScreen (NVS) Nuclear Receptor Binding Assay for human Glucocorticoid Receptor (GR) (AID 2283363);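 as to AC50: activity is loss of specific radioligand binding signal relative to DMSO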
# Glucocorticoid receptor (Homo sapiens), sequence (P04150 whole entry, looked up): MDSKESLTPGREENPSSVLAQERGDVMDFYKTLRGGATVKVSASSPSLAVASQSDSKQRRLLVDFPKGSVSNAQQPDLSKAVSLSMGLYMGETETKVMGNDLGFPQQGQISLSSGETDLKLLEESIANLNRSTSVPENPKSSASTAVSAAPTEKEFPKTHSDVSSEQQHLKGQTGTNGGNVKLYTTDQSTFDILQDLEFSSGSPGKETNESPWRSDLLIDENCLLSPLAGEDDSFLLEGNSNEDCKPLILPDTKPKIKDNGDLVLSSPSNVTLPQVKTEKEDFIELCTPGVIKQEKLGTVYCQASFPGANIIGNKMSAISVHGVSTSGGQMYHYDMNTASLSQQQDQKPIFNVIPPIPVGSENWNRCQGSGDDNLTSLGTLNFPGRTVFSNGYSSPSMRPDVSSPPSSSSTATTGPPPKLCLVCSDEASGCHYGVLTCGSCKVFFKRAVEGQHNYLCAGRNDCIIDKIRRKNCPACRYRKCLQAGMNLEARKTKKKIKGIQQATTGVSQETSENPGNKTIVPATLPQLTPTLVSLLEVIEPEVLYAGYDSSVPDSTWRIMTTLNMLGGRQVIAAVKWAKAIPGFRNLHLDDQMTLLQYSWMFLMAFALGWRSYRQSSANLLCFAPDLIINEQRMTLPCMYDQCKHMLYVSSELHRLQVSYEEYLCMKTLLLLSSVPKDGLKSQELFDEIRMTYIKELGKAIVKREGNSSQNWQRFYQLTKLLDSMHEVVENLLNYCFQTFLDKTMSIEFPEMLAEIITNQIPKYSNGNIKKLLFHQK
# How it was run: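 Cell-free radioligand displacement assay on extracted human GR, read 16 h after dosing by filter-based scintillation counting. Screened in duplicate at 25 uM, then concentration series for actives; loss of signal versus DMSO baseline.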
# [17] = target: Retinoic acid receptor alpha (Homo sapiens) (UniProt P10276); assay: NVS_NR_hRAR_Antagonist: NovaScreen (NVS) Nuclear Receptor Binding Assay for human Retinoic Acid Alpha Receptor Antagonism (RAR) (AID 2283358)
# How it was run: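 Cell-free TR-FRET binding assay with extracted human RARalpha in antagonist mode, read 2 h after dosing. Loss of signal was fitted relative to DMSO; the primary screen used 25 uM in duplicate, with concentration series on follow-up.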
smiles,measurement,setting,value
C[C@]12C=CC3=C4CCC(=O)C=C4CC[C@H]3[C@@H]1CC[C@@H]2O,AC50,[1],1.14 nM (active) and 2.3 nM (active) and 30 nM (active)
same,AC50,[2],69.1 nM (active) and 245 nM (active)
same,AC50,[3],370 nM (active) and 12.5 µM (active)
same,outcome,[3],inactive
same,AC50,PGR (gene 5241),0.00382 µM (active)
same,AC50,[4],19.6 µM (active) [middle of 4 runs]
same,AC50,[5],35.2 µM (active)
same,outcome,[6],inactive
C[N+](C)(C)CC1CO1 (configuration not stated),outcome,[7],inactive
same,outcome,[8],inactive
same,outcome,[9],inactive
same,outcome,[10],inactive
same,outcome,[3],inactive
same,outcome,[11],inactive
O=[N+]([O-])C(Br)(CO)CO,outcome,[7],inactive
same,AC50,[1],71 µM (active)
same,AC50,[9],72.1 µM (active)
same,outcome,[10],inactive
same,outcome,[3],inactive
same,outcome,[12],inactive
same,AC50,[5],25 µM (active)
COC(=O)c1ccccc1N,outcome,[3],inactive
O=C(N[C@H](c1ccccc1)[C@@H]1CN2CCC1CC2)c1c(Cl)ccc(C(F)(F)F)c1Cl,outcome,[3],inactive
same,AC50,[13],22.3 µM (active)
same,AC50,[14],29.9 µM (active)
same,AC50,[6],1.52 µM (active)
same,AC50,[15],26.4 µM (active)
CCCCCCCCOC(=O)c1ccc(C(=O)OCCCCCCCC)c(C(=O)OCCCCCCCC)c1,outcome,[3],inactive
same,outcome,PGR (gene 5241),inactive
CC(C)(C)OOC(=O)c1ccccc1,outcome,[3],inactive
same,outcome,[12],inactive
same,outcome,[11],inactive
CCCCOC(=O)c1ccccc1C(=O)OCc1ccccc1,AC50,[3],12.6 µM (active)
same,outcome,[12],inactive
same,outcome,[13],inactive
Nc1ccc(Oc2ccc(N)cc2)cc1,outcome,[3],inactive
same,outcome,[12],inactive
same,AC50,[14],2.99 µM (active)
Nc1cc(Cl)cc(C(=O)O)c1Cl,outcome,[3],inactive
[As]#[In],outcome,PGR (gene 5241),inactive
CN(C)c1ccccc1,outcome,[3],inactive
CCOC(=O)[C@]1(c2ccccc2)Oc2ccccc2[C@@H]1N,outcome,[12],inactive
same,AC50,[16],25 µM (active)
same,AC50,[13],0.0612 µM (active)
same,AC50,[14],5.45 µM (active)
same,AC50,[6],2.56 µM (active)
same,AC50,[15],5.35 µM (active)
O=Cc1ccco1,outcome,PGR (gene 5241),inactive
same,outcome,[6],inactive
Cc1cccc(N)c1N,outcome,[3],inactive
same,outcome,[12],inactive
same,outcome,[4],inactive
Cc1ccc(N=C=O)cc1N=C=O,outcome,PGR (gene 5241),inactive
O=[N+]([O-])c1ccc(Oc2ccc(Cl)cc2Cl)cc1,outcome,[3],inactive
same,outcome,[16],inactive
same,outcome,[14],inactive
same,outcome,[6],inactive
N#CC(Br)(Br)C(N)=O,outcome,[13],inactive
c1ccc2c(c1)oc1ccccc12,outcome,[3],inactive
CCN(CC)N=O,outcome,[17],inactive
same,outcome,[12],inactive
CC(O)CCO (configuration not stated),outcome,[3],inactive
Clc1ccc(Cl)c(Cl)c1,outcome,[3],inactive
c1ccc2c(c1)-c1cccc3cccc-2c13,AC50,[3],37 µM (active)
same,outcome,PGR (gene 5241),inactive
same,outcome,[4],inactive
CS(=O)(=O)NC(=O)c1cc(Oc2ccc(C(F)(F)F)cc2Cl)ccc1[N+](=O)[O-],outcome,[12],inactive
Cc1ccc(N)c(N)c1,outcome,[3],inactive
Clc1ccc(C(c2ccc(Cl)cc2)C(Cl)(Cl)Cl)cc1,AC50,[3],12.7 µM (active)
CCC(C)c1ccc(O)cc1 (configuration not stated),AC50,[3],16.3 µM (active)
same,AC50,[14],4.96 µM (active)
same,outcome,[15],inactive
CCN(CC)CCO,outcome,[3],inactive
same,outcome,PGR (gene 5241),inactive
Clc1ccccc1Cl,outcome,[3],inactive
CN(C)C(=O)Nc1ccc(Cl)cc1,outcome,[3],inactive
CC(C)(C)C(O)(CCc1ccc(Cl)cc1)Cn1cncn1 (configuration not stated),outcome,[13],inactive
same,AC50,[14],8.79 µM (active)
Oc1ccc2ccc3cccc4ccc1c2c34,AC50,[3],12.3 µM (active)
same,outcome,[12],inactive
same,outcome,PGR (gene 5241),inactive
same,AC50,[16],4.96 µM (active)
c1ccc(NNc2ccccc2)cc1,outcome,[3],inactive
same,outcome,[12],inactive
ClCCOCCCl,outcome,[3],inactive
COP(=S)(OC)SCN1C(=O)c2ccccc2C1=O,outcome,[3],inactive
O=C(O)C1C2CCC(O2)C1C(=O)O (configuration not stated),outcome,[12],inactive
CN(C)[C@@H]1C(=O)C(C(N)=O)=C(O)[C@@]2(O)C(=O)C3=C(O)c4c(O)cccc4[C@@](C)(O)[C@H]3C[C@@H]12,AC50,[16],15.9 µM (active)
Oc1ccccc1Cl,outcome,[12],inactive
c1ccc(C2CO2)cc1 (configuration not stated),outcome,[2],inactive
same,outcome,PGR (gene 5241),inactive
Nc1ccc(Cc2ccc(N)cc2)cc1,outcome,[14],inactive
same,outcome,[15],inactive
C=CCc1ccc2c(c1)OCO2,outcome,[3],inactive
same,outcome,[12],inactive
same,AC50,[13],11.6 µM (active)
C1=Cc2cccc3cccc1c23,outcome,PGR (gene 5241),inactive
